Consider eight molecules from PubChem BioAssay (Tox21).

The structures appear in SMILES notation. A number with no mark means an inactive call. Records with an inconclusive call do not appear. Active and inactive are the calls of the source. Unless noted, calls come from the whole dose curve; as a rule, active = well fitted curve in the direction sought with a large enough effect in the repeat runs; inconclusive = weak or mixed curves; inactive = no such curve, though single readings can be large; an effect the other way counts as inactive or inconclusive.

Experiment [1] can be described thus: qHTS RealTime-Glo MT Cell Viability Assay in HEK293 cells - 0 hour (AID 1224880). Note: top concentration of the series differs between compounds; nearly all actives have a fitted effect of over 45% in size. An outline of the steps: (§1)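 Cells were seeded together with NanoLuc luciferase and a prosubstrate that viable cells reduce to a luciferase substrate. After a 5 h incubation at 37 C/5% CO2, compounds were added and luminescence was measured repeatedly during 40 h of treatment.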
(qHTS replaces the single test concentration by a dilution series.)

Experiment [2] can be described thus: A CellTox Green Cytotoxicity Assay to monitor cytotoxicity in HEK293 cells - 32 hour (AID 1224881). Note: nearly all actives have a fitted effect of over 40% in size. An outline of the steps:
(§2)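 Nonlytic real-time cytotoxicity: HEK293 + CellTox Green reagent plated, 5 h preincubation, pintool compound addition (23 nL in DMSO), 37 C for 40 h, fluorescence measured at successive time points.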

Experiment [3] can be described thus: A CellTox Green Cytotoxicity Assay to monitor cytotoxicity in HepG2 cells - 0 hour (AID 1224882). Note: nearly all actives have a fitted effect of over 35% in size. The method, boiled down:
(§3)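 Read-out is fluorescence of a cyanine dye excluded from live cells that stains DNA of dead HepG2 cells, with signal proportional to cytotoxicity. Plates were read at 0, 8, 16, 24, 32 and 40 h after compound addition.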

The nature of experiment [4]: A CellTox Green Cytotoxicity Assay to monitor cytotoxicity in HepG2 cells - 32 hour (AID 1224883). Note: nearly all actives have a fitted effect of over 50% in size. An outline of the steps: as §3
Experiment [5] in a line: A CellTox Green Cytotoxicity Assay to monitor cytotoxicity in HEK293 cells - 8 hour (AID 1224884). Note: nearly all actives have a fitted effect of over 35% in size. The method, boiled down:
as §2

A short description of experiment [6]: qHTS RealTime-Glo MT Cell Viability Assay in HepG2 cells - 16 hour (AID 1224885). Note: nearly all actives have a fitted effect of over 50% in size. An outline of the steps:
(§4)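 HepG2 suspension premixed with RealTime-Glo reagents is plated at 600 cells per well and left 5 h at 37 C/5% CO2. Compounds in DMSO then go in, and bioluminescence reflecting viable cell number is recorded over 40 h.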

Experiment [7] can be described thus: qHTS RealTime-Glo MT Cell Viability Assay in HEK293 cells - 24 hour (AID 1224886). Note: top concentration of the series differs between compounds; nearly all actives have a fitted effect of over 50% in size. An outline of the steps: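 Reads taken at 0, 8, 16, 24, 32 and 40 h from the same wells. HEK293 cells (600/well) carried RealTime-Glo reagents from seeding, with compound added after a 5 h settle at 37 C.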
Experiment [8] in a line: qHTS RealTime-Glo MT Cell Viability Assay in HEK293 cells - 8 hour (AID 1224887). Note: top concentration of the series differs between compounds; nearly all actives have a fitted effect of over 50% in size. An outline of the steps: as §1
Experiment [9] is described as follows: A CellTox Green Cytotoxicity Assay to monitor cytotoxicity in HEK293 cells - 16 hour (AID 1224888). Note: nearly all actives have a fitted effect of over 35% in size. An outline of the steps: as §2
A short description of experiment [10]: qHTS RealTime-Glo MT Cell Viability Assay in HepG2 cells - 0 hour (AID 1224889). Note: nearly all actives have a fitted effect of over 50% in size. An outline of the steps: as §4
Experiment [11] is described as follows: qHTS assay to identify small molecule antagonists of the estrogen receptor alpha (ER-alpha) signaling pathway using the BG1 cell line in the presence of 0.1 nM 17-beta-estradiol - cell viability counter screen (AID 1259241). Note: nearly all actives have a fitted effect of over 40% in size. An outline of the steps:
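CellTiter-Fluor read (30 min, 37C) on ER-alpha/ERE-luc VM7Luc4E2 cells; 22 hr compound treatment; agonist 0.1 nM E2 final; same-well multiplex.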

Experiment [12] can be described thus: qHTS assay to identify small molecule antagonists of the androgen receptor (AR) signaling pathway using the MDA cell line in the presence of 0.5 nM R1881 - cell viability counter screen (AID 1259242). Note: nearly all actives have a fitted effect of over 45% in size. The method, boiled down:
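Counter screen for cytotoxicity run in the same wells as the AR antagonist reporter screen: MDA-kb2 cells were treated 16 hr with test compounds and 0.5 nM R1881, then live-cell protease activity was measured by fluorescence.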

Experiment [13] concerns the target Estrogen receptor (Homo sapiens) (UniProt P03372). The experiment can be described thus: qHTS assay to identify small molecule antagonists of the estrogen receptor alpha (ER-alpha) signaling pathway using the BG1 cell line in the presence of 0.1 nM 17-beta-estradiol (AID 1259244). Note: nearly all actives have a fitted effect of over 50% in size. The method, boiled down: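 Cells: VM7Luc4E2, endogenous ER-alpha, 4x ERE-luc stable. Pre-culture 5 d, phenol red-free, charcoal-stripped FBS. Plated 24 h, compound + E2 0.1 nM final, 22 h 37C/5% CO2. Readout ONE-Glo luminescence.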

A short description of experiment [14]: qHTS assay to identify small molecule HDAC inhibitors (AID 1259364). For activity change, negative = inhibition: top concentration of the series differs between compounds. Note: nearly all actives have a fitted effect of over 45% in size. Note: potency is the fitted concentration of half-maximal effect. The method, boiled down: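 Luminescence from a cell-permeant luminogenic class I/II HDAC substrate reports endogenous deacetylase activity in intact HCT-116 cells treated with compounds for 2 h.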
Experiment [15] is described as follows: qHTS assay to identify small molecule HDAC inhibitors - cell viability counter screen (AID 1259365). An outline of the steps:
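To flag cytotoxic hits, 1,500 wild-type HCT-116 cells per well, plated the day before, receive test compounds for 2hr at 37 C before CellTiter-Glo reagent and a luminescence read.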

Experiment [16] is described as follows: qHTS assay to identify small molecule agonists of the sonic hedgehog signaling (Shh) pathway - cell viability counter screen (AID 1259366). Note: nearly all actives have a fitted effect of over 50% in size. An outline of the steps:
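Fluorescence from CellTiter-Fluor reports live cells in this counter screen. NIH/3T3-derived Gli1-Luc reporter cells receive test compounds for 24hr at 37C; reagent goes in at 23hr.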

The target of experiment [17] is Androgen receptor (Homo sapiens) (UniProt P10275). The experiment can be described thus: qHTS assay to identify small molecule antagonists of the androgen receptor (AR) signaling pathway using the MDA cell line in the presence of 0.5 nM R1881 (AID 1259243). Note: nearly all actives have a fitted effect of over 50% in size. Note: potency is the fitted concentration of half-maximal effect. An outline of the steps: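 Luciferase luminescence is the read-out: compounds are tested for suppressing 0.5 nM R1881-driven MMTV reporter activity in MDA-kb2 cells after 16 hr at 37C.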
Sequence of Androgen receptor (Homo sapiens) (P10275 whole entry, looked up): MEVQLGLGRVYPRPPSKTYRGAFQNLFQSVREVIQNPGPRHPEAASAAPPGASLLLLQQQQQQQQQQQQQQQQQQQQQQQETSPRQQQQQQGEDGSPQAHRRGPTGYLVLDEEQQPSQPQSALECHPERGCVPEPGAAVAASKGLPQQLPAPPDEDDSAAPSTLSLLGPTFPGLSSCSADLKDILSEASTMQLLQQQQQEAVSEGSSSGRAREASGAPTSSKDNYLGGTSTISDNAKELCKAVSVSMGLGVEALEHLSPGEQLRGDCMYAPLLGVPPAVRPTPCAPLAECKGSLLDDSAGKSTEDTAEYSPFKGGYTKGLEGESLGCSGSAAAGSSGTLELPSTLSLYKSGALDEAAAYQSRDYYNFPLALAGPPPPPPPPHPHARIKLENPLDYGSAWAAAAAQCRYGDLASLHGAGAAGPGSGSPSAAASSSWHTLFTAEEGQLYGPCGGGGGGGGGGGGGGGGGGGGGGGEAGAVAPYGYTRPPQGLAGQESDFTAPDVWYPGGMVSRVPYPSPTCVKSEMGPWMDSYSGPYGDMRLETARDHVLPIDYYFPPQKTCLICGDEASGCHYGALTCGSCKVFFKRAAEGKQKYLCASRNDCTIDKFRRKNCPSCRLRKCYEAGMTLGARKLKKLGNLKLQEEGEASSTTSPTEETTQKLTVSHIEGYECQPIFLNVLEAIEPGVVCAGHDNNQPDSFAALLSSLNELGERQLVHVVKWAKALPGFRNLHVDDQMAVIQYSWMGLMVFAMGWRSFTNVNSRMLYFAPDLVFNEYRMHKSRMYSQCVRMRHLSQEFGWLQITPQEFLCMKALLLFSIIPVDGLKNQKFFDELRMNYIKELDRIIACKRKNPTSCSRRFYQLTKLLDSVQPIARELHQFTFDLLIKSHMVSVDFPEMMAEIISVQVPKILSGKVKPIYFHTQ

A short description of experiment [18]: qHTS assay to identify small molecule antagonists of the sonic hedgehog signaling (Shh) pathway - cell viability counter screen (AID 1259367). Note: nearly all actives have a fitted effect of over 55% in size. An outline of the steps: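 NIH/3T3-derived Gli1-Luc reporter cells, 2,000/well, plated 4 hr before compound addition, then stimulated with conditioned medium for 24 hr at 37C. Viability measured in the same wells by CellTiter-Fluor fluorescence, reagent added at 23 hr for 1 hr.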

Experiment [19] can be described thus: qHTS assay to identify small molecule phospholipidosis (PLD) inducers (AID 1259344; active = well fitted curve in the direction sought with a large enough effect; an effect the other way counts as inactive or inconclusive). An outline of the steps: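 HepG2 cells, 900/well, treated with compound plus LipidTOX Red for 24 h at 37 C; amiodarone positive and DMSO negative controls. Fixed with paraformaldehyde/Hoechst, then high-content imaging scored LipidTOX pit count and integrated intensity per well and per cell.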

A short description of experiment [20]: A CellTox Green Cytotoxicity Assay to monitor cytotoxicity in HepG2 cells - 8 hour (AID 1224890). Note: nearly all actives have a fitted effect of over 45% in size. An outline of the steps:
as §3
% is set by controls: 0 for no effect and ±100 for the full control effect.

Sequence of Estrogen receptor (Homo sapiens) (P03372 whole entry, looked up): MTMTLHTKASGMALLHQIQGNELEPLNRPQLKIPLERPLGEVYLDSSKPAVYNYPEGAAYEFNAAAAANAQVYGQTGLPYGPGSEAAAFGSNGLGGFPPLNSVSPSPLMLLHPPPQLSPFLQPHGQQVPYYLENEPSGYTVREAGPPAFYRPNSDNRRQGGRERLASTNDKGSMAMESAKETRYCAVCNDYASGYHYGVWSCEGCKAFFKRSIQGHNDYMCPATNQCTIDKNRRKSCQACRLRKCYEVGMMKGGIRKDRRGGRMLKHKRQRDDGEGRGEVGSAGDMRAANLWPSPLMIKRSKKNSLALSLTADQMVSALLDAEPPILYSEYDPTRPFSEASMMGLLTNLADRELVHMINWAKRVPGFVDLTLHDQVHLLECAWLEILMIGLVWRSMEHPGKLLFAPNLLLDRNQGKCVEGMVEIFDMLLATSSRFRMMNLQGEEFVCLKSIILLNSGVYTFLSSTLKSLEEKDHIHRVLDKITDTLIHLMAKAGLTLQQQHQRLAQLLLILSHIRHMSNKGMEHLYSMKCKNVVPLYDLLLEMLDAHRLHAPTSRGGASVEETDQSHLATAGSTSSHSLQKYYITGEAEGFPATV

`CC/C=C\C#N`: the result in [1], in experiment [6], in experiment [11], in [12], in experiment [13] and in [15] was inactive. Also, the Potency entry in experiment [2], in [3], in experiment [4], in [5], in [7] and in [8] was “inactive” each time. In addition, the Potency result in experiment [9], in experiment [10], in experiment [14] and in experiment [16] was “inactive” in each case.

On to `CC(C)CCCC(C)NCCC(C)C` (stereo unspecified), for which the call in [1], in [6], in [11], in experiment [12], in experiment [13] and in experiment [15] was inactive. In experiment [18], the molecule was called inactive. Also, the Potency result in experiment [2], in [3], in [4], in experiment [5], in [7] and in experiment [8] was “inactive” throughout. Moreover, the Potency entry in [9], in experiment [10], in experiment [17], in [14] and in [16] was “inactive” throughout.

In the case of `O=C(O)c1ccc[n+]([O-])c1`, the molecule was classed as inactive in [1], in [6], in [11], in [12], in experiment [13] and in experiment [15]. Besides, the call in experiment [18] was inactive. For the same molecule, the Potency entry in experiment [2], in [3], in experiment [4], in [5], in [7] and in [8] was “inactive” each time. In addition, the Potency result in experiment [9], in experiment [10], in experiment [17], in experiment [19], in experiment [14] and in [16] was “inactive” in each case.

Regarding `Cn1ccc2cc3c(cc21)CCN3C(=O)Nc1cccnc1`, the activity change, negative = cytotoxicity in [1] is -0.254% [at 15.8 µM]; in [7], -8.85% [at 15.8 µM]; in experiment [8], -3.76% [at 15.8 µM]; in experiment [10] it was -0.377% [at 15.8 µM]; in experiment [11] it was -4.26% [at 19 µM]; in experiment [15], -0.0806% [at 19 µM]. For the same molecule, the cytotoxicity increase is 1.72% [at 15.8 µM] in experiment [2], -9.84% [at 15.8 µM] in [4] and -5.84% [at 15.8 µM] in experiment [5]. Besides, the cytotoxicity in [3] was -1.51% [at 15.8 µM]. Also, the activity change, negative = cytotoxic in experiment [6] was -4.07% [at 15.8 µM]. Besides, the activity change in experiment [9] is -2.95% [at 15.8 µM, stronger effect = higher value]. Moreover, the viability change, negative = cytotoxic in experiment [12] was -1.94% [at 19 µM]; in experiment [16], 4.12% [at 19 µM]. Besides, the activity change, negative = inhibition in experiment [13] was 76.4% [at 19 µM]. Also, the Potency entry in experiment [19] is “inactive”. Moreover, in experiment [14], the Potency was 11.6 µM (active).

Consider `CC1(C)OC(=O)Nc2ccc(Br)cc21`, for which the molecule was classed as inactive in [1], in experiment [6], in experiment [11], in [12], in experiment [13] and in experiment [15]. Besides, the outcome in experiment [18] was inactive. Also, the Potency entry in experiment [2], in experiment [3], in [4], in experiment [5], in [7] and in experiment [8] was “inactive” in each case. The Potency entry in experiment [10], in [20], in [14] and in experiment [16] was “inactive” each time. Further, the Potency in experiment [17] was 9.44 µM (active).

As for `COc1cc(CCC(C)=O)ccc1O`, the molecule was called inactive in [1], in experiment [6], in experiment [11], in experiment [12], in experiment [15] and in [18]. Also, the Potency result in [2], in experiment [3], in [4], in experiment [5], in experiment [7] and in experiment [8] was “inactive” throughout. For the same molecule, the Potency result in experiment [9], in [10], in experiment [17], in [14] and in experiment [16] was “inactive” in each case.

Take `O=S(=O)(O)c1ccccc1O`: the molecule was called inactive in experiment [1], in experiment [6], in [11], in [12], in experiment [13] and in [15]. Further, the molecule was called inactive in experiment [18]. The Potency result in [2], in experiment [3], in experiment [4], in experiment [5], in experiment [7] and in experiment [8] was “inactive” throughout. The Potency result in experiment [10], in experiment [20], in [17], in [14] and in experiment [16] was “inactive” in each case.

In the case of `CCN1CCN(c2cc3c(cc2F)c(=O)c(C(=O)O)cn3C2CC2)CC1`, the outcome in experiment [1], in experiment [6], in experiment [11], in experiment [12], in [15] and in experiment [18] was inactive. The Potency entry in experiment [2], in experiment [3], in [4], in [5], in [7] and in experiment [8] was “inactive” in each case. The Potency entry in experiment [9], in experiment [10], in [17], in [19], in [14] and in experiment [16] was “inactive” throughout.
